In PubChem BioAssay (EPA / NIEHS):
Results filed as inconclusive are left out. Calls of active or inactive are those of the source. How the source made its calls, unless noted: active means hit-call score of the fitted dose curve at least 0.9, where 1 is the maximum; inactive means score below 0.9.

Experiments:
[1] = CCTE_Shafer_MEA_dev_network_spike_duration_std: CCTE's Neural Network Formation Assay for Standard Deviation of Network Spike Duration, Shafer Lab (AID 2284052);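 further: area under curve of spike duration SD across recording days 5 to 12; hits are decreases in network spike duration SD versus DMSO vehicle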
In short: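 Read-out is the trapezoidal area-under-the-curve across recordings made on days 5, 7, 9 and 12, fitted in the negative direction against DMSO baseline. Neurons were primary rat cortical cells treated from day 0, with treatment renewed at each feed.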

[2] = CCTE_Shafer_MEA_dev_per_network_spike_spike_number_mean: CCTE's Neural Network Formation Assay for Mean Number of Spikes in a Network Spike, Shafer Lab (AID 2284053);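 further: fitted as decrease in spikes per network spike relative to DMSO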
In short: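 Continuous twelve-day exposure of developing rat cortical networks grown over 16 microelectrodes per well; spontaneous firing is captured at four time points, and the per-network-spike spike number is integrated over development by trapezoidal AUC.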

[3] = CCTE_Shafer_MEA_dev_per_network_spike_spike_percent: CCTE's Neural Network Formation Assay for Percent of Spikes in a Network Spike, Shafer Lab (AID 2284054)
In short: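 Read-out: percent of spikes falling in a 0.05 s window at network-spike peak, from spontaneous MEA recordings on days 5, 7, 9 and 12; trapezoidal AUC; loss of signal versus DMSO. Rat cortical cultures, compound present throughout.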

[4] = CCTE_Shafer_MEA_dev_LDH: CCTE's Lactate Dehydrogenase Assay for Cytotoxicity in the Neural Network Formation Assay, Shafer Lab (AID 2284068; active means hit-call score of the fitted dose curve at least 0.9, where 1 is the maximum;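 further: exposure for twelve days from plating with re-dosing on DIV 5 and 9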)
In short: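 Cytotoxicity companion to network-formation recordings: rat cortical neurons received compound over 12 days of development, re-dosed at DIV 5 and 9 feeds. Viability was inferred from LDH enzyme activity relative to DMSO.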

[5] = CCTE_Shafer_MEA_dev_AB: CCTE's Alamar Blue Assay for Cytotoxicity in the Neural Network Formation Assay, Shafer Lab (AID 2284083; active means hit-call score of the fitted dose curve at least 0.9, where 1 is the maximum;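 further: resazurin reduction fluorescence as viability of cultured neurons; twelve days of exposure from plating with re-dosing on DIV 5 and 9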)
In short: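 Fluorescent resazurin reduction serves as the viability read-out, with DMSO as negative control and baseline. Cells were primary rat cortical neurons grown on MEA plates and dosed from day 0 to day 12, treatment renewed on DIV 5 and 9.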

[6] = CCTE_Shafer_MEA_acute_LDH: CCTE's Lactate Dehydrogenase Assay for Cytotoxicity in the Neural Acute Assay, Shafer Lab (AID 2284086; active means hit-call score of the fitted dose curve at least 0.9, where 1 is the maximum;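 further: active means LDH release rises above DMSO vehicle level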)
In short: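 Cytotoxicity readout: spectrophotometric LDH activity in supernatant of rat primary cortical neurons, post-plating day 13 or 15, sampled after 40 min compound exposure; signal gain relative to DMSO baseline.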

[7] = CCTE_Shafer_MEA_dev_mutual_information_norm: CCTE's Neural Network Formation Assay for Mutual Information Normalization, Shafer Lab (AID 2284091)
In short: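 Neurons from rat cortex were seeded at 1.5 x 10^5 cells/well onto PEI-coated MEAs in a laminin drop, then exposed to compound from day 0 for twelve days. Network recordings on four days gave mutual information, summarised by AUC relative to DMSO.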

[8] = CCTE_Shafer_MEA_dev_correlation_coefficient_mean: CCTE's Neural Network Formation Assay for Mean Correlation Coefficient, Shafer Lab (AID 2284093);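 further: well mean pairwise spike train correlation integrated as AUC over recording days 5 to 12; potency fitted for loss of correlation relative to DMSO vehicle wells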
In short: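 Read-out: well-mean correlation coefficient of spike trains between electrode pairs, collapsed over four recording days as trapezoidal area-under-the-curve. Developing rat cortical neuron networks grown on MEAs received test chemical continuously from plating.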

[9] = UKN4_HCS_LUHMES_neurite_outgrowth: University of Konstanz (UKN) Leist Lab Neurite Outgrowth Assay in human LUHMES cells (UKN4) (AID 2284206); details: actives raise or lower the signal
In short: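 Neurite area in dopaminergic-model LUHMES neurons is measured by high-content imaging of calcein-AM after 24 h treatment starting shortly after day-2 replating; Hoechst staining tracks viability.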

[10] = IUF_NPC1b_proliferation_BrdU_72hr: Leibniz Research Institute for Environmental Medicine (IUF) 72-hour Neural Progenitor Cell Bromodeoxyuridine (BrdU) Proliferation Assay (NPC1b) (AID 2284207)
In short: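 Luminescent BrdU ELISA measured DNA synthesis during the last 16 h of a 72 h exposure of primary human neural progenitor spheres grown with EGF and FGF. Signal was fitted relative to DMSO controls.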

[11] = IUF_NPC1_viability_72hr: Viability Assessment at 72 hours in the Leibniz Research Institute for Environmental Medicine (IUF) Neural Progenitor Cell Proliferation Assay (NPC1) (AID 2284209)
In short: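 Three-day continuous exposure of human neural progenitor spheres under EGF/FGF-driven proliferation; cell viability scored by alamar blue signal versus DMSO.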

[12] = CCTE_Mundy_HCI_Cortical_Synap_Neur_Matur_NeuriteSpotCountPerNeuriteLength: CCTE's Synaptogenesis and Neurite Maturation Assay in rat cortical cells for Neurite Spot Count per Neurite Length, Mundy Lab (AID 2284210)
In short: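 Read-out: synaptophysin puncta counted along MAP2-stained neurites, normalised to neurite length, by automated high-content imaging. Rat cortical cells; AraC DIV 5; chemical dosing DIV 7; termination DIV 12. DMSO baseline.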

[13] = CCTE_Mundy_HCI_Cortical_Synap_Neur_Matur_BPCount: CCTE's Synaptogenesis and Neurite Maturation Assay in rat cortical cells for Branch Point Count, Mundy Lab (AID 2284211)
In short: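 In this multiplexed morphology assay, cortical cells from rat receive chemicals at DIV 7 and are fixed at DIV 12, then immunostained and imaged; branch points are counted, with DMSO as baseline.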

[14] = CCTE_Mundy_HCI_Cortical_NOG_NeuriteCount: CCTE's Neurite Outgrowth Assay in rat cortical cells for Neurite Count, Mundy Lab (AID 2284212);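 further: cells fixed about two days after chemical exposure began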
In short: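 Rat cortical primary cells; compound added 2 h post-plating, 1/10 dilution of working solution. Anti-betaIII-tubulin/AF488 ICC; ArrayScan neurite count vs DMSO.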

[15] = CCTE_Mundy_HCI_Cortical_Synap_Neur_Matur_NeuriteSpotCountPerNeuron: CCTE's Synaptogenesis and Neurite Maturation Assay in rat cortical cells for Neurite Spot Count per Neuron Count, Mundy Lab (AID 2284215)
In short: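 Developing rat cortical neurons, with glia suppressed by AraC, are exposed to chemicals from DIV 7 to DIV 12. Automated fluorescence imaging of MAP2-labelled neurites and synaptophysin puncta yields a count per neuron, normalised against DMSO wells.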

[16] = CCTE_Mundy_HCI_Cortical_Synap_Neur_Matur_CellBodySpotCount: CCTE's Synaptogenesis and Neurite Maturation Assay in rat cortical cells for Cell Body Spot Count, Mundy Lab (AID 2284223)
In short: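 Chemicals were applied to AraC-treated rat primary cortical cells at DIV 7 and measured at DIV 12. Fixed cells were labelled for MAP2, synaptophysin and nuclei, and high-content imaging gave cell body synaptophysin spot counts per neuron relative to DMSO.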

[17] = CCTE_Mundy_HCI_hNP1_Pro_ResponderAvgInten: CCTE's Proliferation Assay in human neuroprogenitor cells, Mundy Lab (AID 2284224; active means hit-call score of the fitted dose curve at least 0.9, where 1 is the maximum;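 further: human neural progenitor cells hNP1 derived from WA09 embryonic stem cells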)
In short: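 Proliferation read as average intensity of BrdU-positive cells, imaged at 26.25 h post-dosing: chemical exposure started after 40–44 h culture, BrdU during final 4 h, paraformaldehyde fixation. Positive-direction fit relative to DMSO.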

[18] = UKN4_HCS_LUHMES_cell_viability: Viability Assessment in the University of Konstanz (UKN) Leist Lab Neurite Outgrowth Assay in human LUHMES cells (UKN4) (AID 2284232)
In short: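 Measured in replated, 2-day-differentiated LUHMES cells treated 24 h; stained 30 min with H-33342 and calcein-AM before high-content imaging.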

[19] = CCTE_Mundy_HCI_Cortical_NOG_NeuronCount: CCTE's Neurite Outgrowth Assay in rat cortical cells for Neuron Count, Mundy Lab (AID 2284236; active means hit-call score of the fitted dose curve at least 0.9, where 1 is the maximum;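 further: neurons counted by imaging betaIII-tubulin and Hoechst stained cortical cells; cells exposed to compound for about 48 hours before fixation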)
In short: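 Read-out: neuron number by high-content imaging of betaIII-tubulin (Alexa Fluor-488) and Hoechst-labelled rat primary cortical cells.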

[20] = CCTE_Mundy_HCI_Cortical_NOG_BPCount: CCTE's Neurite Outgrowth Assay in rat cortical cells for Branch Point Count, Mundy Lab (AID 2284237);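 further: branch points counted about two days after chemical exposure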
In short: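 Measured 50.33 h after dosing, this morphology endpoint uses rat primary cortical cultures labelled for betaIII-tubulin. Branch points are quantified by high-content imaging, with DMSO as negative control and baseline.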

[21] = CCTE_Mundy_HCI_hNP1_Casp3_7: CCTE's Caspase-Glo 3/7 Assay in human neuroprogenitor cells for Apoptosis, Mundy Lab (AID 2284240)
In short: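 Luminescent caspase-3/7 readout, 26.5 h post-dose, in human neural progenitor cells from WA09 embryonic stem cells. Cells grew 40–44 h at 37 °C, 5% CO2 before chemical addition. Activity analysed as signal increase over DMSO baseline.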

[22] = CCTE_Mundy_HCI_hNP1_CellTiter: CCTE's Cell Titer-Glo 2 Assay in human neuroprogenitor cells for Viability, Mundy Lab (AID 2284241; active means hit-call score of the fitted dose curve at least 0.9, where 1 is the maximum)
In short: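 Viability read as luminescent ATP content (CellTiter-Glo, 30 min room temperature) twenty-four hours after dosing, relative to DMSO. Cells: WA09-derived hNP1 neuroprogenitors on poly-L-ornithine/laminin, plated 40 to 44 hours before chemical.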

[23] = IUF_NPC2c_oligodendrocyte_migration_120hr: Leibniz Research Institute for Environmental Medicine (IUF) 120-hour Neural Progenitor Cell Migration Assay for Oligodendrocyte Migration (NPC2c) (AID 2284297);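 further: O4-positive oligodendrocyte migration distance divided by radial glia migration distance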
In short: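 Using fetal brain neural progenitor spheres differentiating in N2 medium at 37C, compounds were present for 120 h. Oligodendrocyte migration distance, normalized to radial glia migration, was measured from imaged O4 staining.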

[24] = IUF_NPC2a_radial_glia_migration_120hr: Leibniz Research Institute for Environmental Medicine (IUF) 120-hour Neural Progenitor Cell Migration Assay for Radial Glia Migration (NPC2a) (AID 2284298)
In short: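 Exposure of 0.3 mm primary hNPC spheres runs day 0 to 120 h with a half-volume medium change at day 3. Fixed cells get Hoechst staining; high-content analysis of nuclear positions yields radial glia migration distance per well, compared against DMSO controls.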

[25] = IUF_NPC2a_radial_glia_migration_72hr: Leibniz Research Institute for Environmental Medicine (IUF) 72-hour Neural Progenitor Cell Migration Assay for Radial Glia Migration (NPC2a) (AID 2284299)
In short: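 Spheres of human primary neural progenitors migrate on poly-D-lysine/laminin under compound exposure at 37C, 5% CO2. The 72 h radial glia migration distance comes from brightfield images, measured manually.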

[26] = IUF_NPC2b_neuronal_migration_120hr: Leibniz Research Institute for Environmental Medicine (IUF) 120-hour Neural Progenitor Cell Migration Assay for Neuron Migration (NPC2b) (AID 2284300)
In short: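 Fetal human NPC spheres migrate on PDL/laminin during 120 h compound treatment; neuronal migration distance, glia-normalized, scored versus DMSO control.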

[27] = IUF_NPC3_neuronal_differentiation_120hr: Leibniz Research Institute for Environmental Medicine (IUF) 120-hour Neuronal Differentiation Assay (NPC3) (AID 2284301)
In short: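 hNPC spheres, PDL/laminin, DMEM/F12 3:1 + 1% N2, 37C, 5% CO2; 7 concentrations + solvent control, 5 d exposure, half-change day 3. Fix 120 h; TUBB3/Hoechst ICC, CNN neuron calling; % neurons vs nuclei, DMSO-normalized.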

[28] = IUF_NPC4_neurite_length_120hr: Leibniz Research Institute for Environmental Medicine (IUF) 120-hour Neuronal Morphology Assay for Neurite Length (NPC4) (AID 2284302)
In short: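 hNPC spheres (0.3 mm, fetal brain GW 16-19) on PDL/laminin, DMEM:F12 3:1 + 1% N2, 37C 5% CO2; 7 concs + solvent control, day 0-5, half medium change d3; fix 120 h, TUBB3 ICC, mean neurite length um vs DMSO.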

[29] = IUF_NPC5_oligodendrocyte_differentiation_120hr: Leibniz Research Institute for Environmental Medicine (IUF) 120-hour Oligodendrocyte Differentiation Assay (NPC5) (AID 2284304; active means hit-call score of the fitted dose curve at least 0.9, where 1 is the maximum;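 further: primary human fetal neural progenitor spheres plated to migrate and differentiate; share of O4-positive cells among Hoechst nuclei found by CNN image analysis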)
In short: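 After plating on poly-D-lysine/laminin, fetal-derived hNPC spheres differentiated for 120 h at 37C in compound-containing N2 medium, refreshed by half on day 3. O4 immunostaining over Hoechst nuclei in the migration zone gave oligodendrocyte percentage relative to DMSO.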

[30] = IUF_NPC4_neurite_area_120hr: Leibniz Research Institute for Environmental Medicine (IUF) 120-hour Neuronal Morphology Assay for Neurite Area (NPC4) (AID 2284305; active means hit-call score of the fitted dose curve at least 0.9, where 1 is the maximum)
In short: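 hNPC spheres on PDL/laminin, N2 medium, 37C/5% CO2; dosed day 0, half-medium refresh day 3; fixed 120 h; TUBB3/Hoechst ICC, high-content imaging; neurite area = mean pixels per neuron (nuclei excluded); DMSO baseline, max 0.1%.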

O=C1CC2(CCCC2)CC(=O)N1CCCCN1CCN(c2ncccn2)CC1
outcome [1]: inactive | AC50 [2]: 21.6 µM (active) | outcome [3]: inactive | outcome [4]: inactive | AC50 [5]: 15 µM (active) | outcome [6]: inactive | outcome [7]: inactive | AC50 [8]: 25 µM (active) | AC50 [9]: 15.3 µM (active) | outcome [10]: inactive | outcome [11]: inactive | outcome [12]: inactive | outcome [13]: inactive | AC50 [14]: 11.9 µM (active) | outcome [15]: inactive | outcome [16]: inactive | outcome [17]: inactive | outcome [18]: inactive | outcome [19]: inactive | AC50 [20]: 9.79 µM (active) | outcome [21]: inactive | outcome [22]: inactive | outcome [23]: inactive | outcome [24]: inactive | outcome [25]: inactive | outcome [26]: inactive | outcome [27]: inactive | outcome [28]: inactive | outcome [29]: inactive | outcome [30]: inactive
